High-throughput results deposited in PubChem by National Center for Advancing Translational Sciences (NCATS).
Shown are actives, neighbours in structure and some others; about 12% of the full set was active somewhere.
Sfp inh: blocks B. subtilis Sfp PPTase activity; hit rate 3.5% among 310,000; Q9F4F7; Potency, µM, without a hit: largest response in the series, negative = inhibition, actives largely listed as inhibitors; Biochemical Sfp PPTase activity, qHTS;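 also: the enzyme is Sfp with the accession as filed and its product quenches rhodamine fluorescence; 0% = enzyme reaction without inhibitor and -100% = no enzyme wells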
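Buffer: 50 mM Hepes-Na pH 7.6, 10 mM MgCl2, 0.01% Nonidet P-40, 0.01% BSA. Enzyme 15 nM, pre-exposed to compound 15 min; substrates then added and fluorescence change tracked over 30 min.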
JMJD2A Tudor inh: JMJD2A Tudor domain (human) inhibition | Potency, µM (titrated, usually from 114 µM), inactives show at the highest dose activity change, negative = inhibition, hits mostly inhibitors | O75164 | AID 504339 | hit rate 4.4% among 390,000 | AlphaScreen JMJD2A-Tudor / H3K4me3 peptide binding; also: % is scaled to controls: 0 for no effect and ±100 for the full control effect; nearly all actives have a fitted effect of over 50% in size
G9a inh: blocks human histone lysine methyltransferase G9a; Q96KQ7; G9a H3K9 monomethylation, AlphaScreen, 2 h; Potency, µM (series often up to 102 µM), for the others: at the highest dose activity, negative = inhibition, hits mostly inhibitors; hit rate 8.8% among 350,000; AID 504332; also: % is scaled to controls: 0 for no effect and ±100 for the full control effect; nearly all actives have a fitted effect of over 75% in size
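Methyltransferase reactions run at room temperature for 2 h (20 nM enzyme, 500 nM biotin-H3K9 peptide, 20 uM SAM) after a 15 min compound preincubation; product detected by AlphaScreen beads and anti-H3K9me1 antibody.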
L3MBTL1 inh: inhibitors of human L3MBTL1. AlphaScreen L3MBTL1–H3K9me1 peptide binding. Q9Y468. Potency, µM (series often up to 57.1 µM), inactives show top-dose activity, negative = inhibition, usual class: inhibitors. hit rate 0.66% among 230,000; also: % is scaled to controls: 0 for no effect and ±100 for the full control effect; nearly all actives have a fitted effect of over 60% in size
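Read-out is AlphaScreen signal from streptavidin donor and nickel chelate acceptor beads (10 ug/mL final each) bridging L3MBTL1 (50 nM) and biotinylated K9-monomethylated H3(1-15) peptide (75 nM), after 30 min compound exposure at room temperature.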
BAZ2B inh: blocks human BAZ2B. hit rate 4.4% among 360,000. Q9UIF8. Potency, µM (top dose mostly 114 µM), inactives show top-dose activity change, negative = inhibition, most hits filed as inhibitors. AlphaScreen BAZ2B-H3K14Ac peptide displacement; also: % is scaled to controls: 0 for no effect and ±100 for the full control effect; nearly all actives have a fitted effect of over 60% in size
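BAZ2B 50 nM plus b-H3(5-23)K14Ac 50 nM, PBS pH 7.4/0.01% Tween-20, 30 min RT; compound added (max 110 uM), 30 min RT; streptavidin donor/Ni-chelate acceptor beads 10 ug/mL final, 20 min dark; AlphaScreen read.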
HP1b chromo inh: HP1-beta chromodomain-methylated histone interaction inhibition. hit rate 0.56% among 390,000. AlphaScreen HP1-beta / biotin-H3K9me3 peptide binding. Potency, µM (highest dose often 114 µM), without a hit: at the highest dose activity change, negative = inhibition, usual class: inhibitors; also: nearly all actives have a fitted effect of over 70% in size
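HP1-beta protein (50 nM final) preincubated 30 min at room temperature with biotinylated H3(1-18)K9me3 peptide (50 nM) in PBS pH 7.4, 0.01% Tween-20, then compound added for 30 min. AlphaScreen streptavidin donor/nickel chelate acceptor beads (10 ug/mL final), 30 min dark, luminescence read.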
* = called active by the depositor; ! = a repeat was not active; [ ] = remark or other dose. Calls follow the shape of the dose curve; as a rule, active = well fitted curve in the direction sought with a large enough effect; inconclusive = small, poorly fitted or top-dose-only effect, or another doubt; inactive = no such curve, though single readings can be large; an effect the other way counts as inactive or inconclusive. Potency is read from the fitted curve at half-maximal effect.

What do the screens show for `Cc1ccc2ncc(C(=O)N3CCN(c4ccccc4F)CC3)c(=O)n2c1`?
JMJD2A Tudor inh: -19%; G9a inh: 0%[59 µM]; BAZ2B inh: 0%; HP1b chromo inh: 12%

Results for CC(=O)C1=C(c2ccc(Br)cc2)N(C(C)=O)n2c(nnc2C2CCCCC2)S1 ?
JMJD2A Tudor inh: -12%; G9a inh: 12%[59 µM]; BAZ2B inh: -15%; HP1b chromo inh: -4%

What do the screens show for `c1ccc2c(C[C@@H]3CNCCN3CCC34CC5CC(CC(C5)C3)C4)cccc2c1`?
JMJD2A Tudor inh: 40µM*; L3MBTL1 inh: -3%; HP1b chromo inh: -4%

Results for Cc1nc2c(-c3ccccc3)c(C)nn2c(C)c1CCC(=O)N1CCN(c2ccc(F)cc2)CC1 ?
JMJD2A Tudor inh: -21%; G9a inh: -4%[59 µM]; BAZ2B inh: -24%; HP1b chromo inh: 22%

How did O=C(Nc1ccc(NC(=O)c2ccccc2Cl)cc1)c1cccnc1 do in these assays?
Sfp inh: 18%; JMJD2A Tudor inh: -6%; G9a inh: 20%; BAZ2B inh: 7%; HP1b chromo inh: 27%

How did COc1cc(Nc2ncc3c(n2)CCN(Cc2cc(F)cc(F)c2)C3)cc(OC)c1 do in these assays?
JMJD2A Tudor inh: -22%; G9a inh: -28%[59 µM]; BAZ2B inh: inconclusive; HP1b chromo inh: 8%

How did COc1ccc(C(=O)/C=C/c2ccc(OC)c(O)c2)c(F)c1 do in these assays?
Sfp inh: 50µM*; JMJD2A Tudor inh: -31%; G9a inh: inconclusive; L3MBTL1 inh: -8%; BAZ2B inh: -10%; HP1b chromo inh: -7%

What do the screens show for `CCCCN(CC)CCNC(=O)c1cc2c(=O)oc3ccc(C)cc3c2s1`?
JMJD2A Tudor inh: -28%; G9a inh: -41%[59 µM]; BAZ2B inh: -21%; HP1b chromo inh: 15%

Results for COc1ccc(CN2C=C3C(=O)C(C)(OC(=O)C4CCCC4)C(=O)C=C3C=C2c2ccsc2)cc1 (centres undefined) ?
Sfp inh: -16%; JMJD2A Tudor inh: inconclusive; G9a inh: inconclusive; BAZ2B inh: inconclusive; HP1b chromo inh: -23%

How did Cn1c(SCC(=O)c2ccc3c(c2)Cc2ccccc2-3)nnc1-c1ccccc1 do in these assays?
Sfp inh: 79µM*; JMJD2A Tudor inh: -12%[11.4 µM]; G9a inh: 35µM*; L3MBTL1 inh: 4%; BAZ2B inh: inconclusive; HP1b chromo inh: 28%

Results for COc1ccc(N2Cc3cccc(C(=O)O)c3C2=O)cc1 ?
Sfp inh: 6%; JMJD2A Tudor inh: 45µM*!; G9a inh: 32µM*; BAZ2B inh: 20µM*; HP1b chromo inh: inconclusive

Results for NS(=O)(=O)c1cccc(NC(=S)NCc2ccc3c(c2)OCO3)c1 ?
Sfp inh: -20%; JMJD2A Tudor inh: -20%; G9a inh: 50µM*; L3MBTL1 inh: 3%; BAZ2B inh: -19%; HP1b chromo inh: 3%

Results for Cc1cccc(NNC(=O)C(=O)NNc2cccc(C)c2)c1 ?
Sfp inh: -13%; JMJD2A Tudor inh: 1%; G9a inh: inconclusive; L3MBTL1 inh: -1%; BAZ2B inh: -12%; HP1b chromo inh: 31%

What do the screens show for `CN1CCN(Cc2nc3ccccc3c(=O)n2Cc2nc(-c3ccc([N+](=O)[O-])cc3)cs2)CC1`?
Sfp inh: -16%; JMJD2A Tudor inh: 20µM*; G9a inh: 22µM*; L3MBTL1 inh: -5%; BAZ2B inh: -39%; HP1b chromo inh: inconclusive

How did O=C(O)c1ccc(N/N=C/c2ccc(F)c(F)c2)cc1 do in these assays?
Sfp inh: -12%; JMJD2A Tudor inh: -35%; G9a inh: 4.5µM*; L3MBTL1 inh: -5%; BAZ2B inh: -30%; HP1b chromo inh: 6%

What do the screens show for `O=C(NNC(=O)c1cccc([N+](=O)[O-])c1)c1ccncc1`?
Sfp inh: 1%; JMJD2A Tudor inh: -11%[57.1 µM]; G9a inh: -4%[0.501 µM]; L3MBTL1 inh: 4%; BAZ2B inh: 3%; HP1b chromo inh: 20%

How did Clc1cccc(-c2sc(Nc3ccccc3)n[n+]2-c2ccccc2)c1Cl do in these assays?
Sfp inh: 50µM*; JMJD2A Tudor inh: inconclusive; L3MBTL1 inh: -1%; BAZ2B inh: inconclusive; HP1b chromo inh: 8%

What do the screens show for `CCc1ccc(C(=O)NNc2cc(Cl)cc(Cl)c2)cc1`?
Sfp inh: 5%; JMJD2A Tudor inh: -16%; L3MBTL1 inh: 12%; BAZ2B inh: -4%; HP1b chromo inh: 20%

How did COc1ccc(S(=O)(=O)CCC(=O)Nc2ccc(OC)cc2OC)cc1 do in these assays?
Sfp inh: 1%; JMJD2A Tudor inh: -9%; G9a inh: 10µM*; L3MBTL1 inh: inconclusive; BAZ2B inh: -14%; HP1b chromo inh: 23%

Results for COc1cc(/C=C2/C(=N)N3C(=NC2=O)SN=C3S(=O)(=O)C(C)C)ccc1OS(=O)(=O)c1ccccc1 ?
Sfp inh: 56µM*; G9a inh: 1%[59 µM]; BAZ2B inh: inconclusive

Results for COc1ccccc1-c1nc(C#N)c(NCc2ccc(F)cc2)o1 ?
Sfp inh: -3%; JMJD2A Tudor inh: -34%; G9a inh: inconclusive; BAZ2B inh: 50µM*; HP1b chromo inh: inconclusive

What do the screens show for `COc1ccc(Cn2c(-c3ccc(OC)cc3)n[nH]c2=S)cc1`?
Sfp inh: -1%; JMJD2A Tudor inh: inconclusive; G9a inh: 2.8µM*; BAZ2B inh: -24%; HP1b chromo inh: 5%[57 µM]

How did Cc1cc2c(s1)c1cnn(Cc3cccc4cccnc34)c(=O)c1n2C do in these assays?
JMJD2A Tudor inh: -24%

How did Cc1[nH]ccc(=O)c1Oc1ncc(C(F)(F)F)cc1Cl do in these assays?
Sfp inh: 12%; JMJD2A Tudor inh: -15%; G9a inh: 56µM*; L3MBTL1 inh: 11%; BAZ2B inh: -10%; HP1b chromo inh: 21%

What do the screens show for `CO[C@H]1C[C@@H]2CC[C@@H](C)[C@@](O)(O2)C(=O)C(=O)N2CCCC[C@H]2C(=O)O[C@H]([C@H](C)C[C@@H]2CC[C@@H](O)[C@H](OC)C2)CC(=O)[C@H](C)/C=C(\C)[C@@H](O)[C@@H](OC)C(=O)[C@H](C)C[C@H](C)/C=C/C=C/C=C/1C`?
Sfp inh: -2%; G9a inh: -18%[12.7 µM]

How did COC(=O)c1ccc(NC(=O)N2CCN(c3nnc(C)c4c(C)n(-c5ccccc5)nc34)CC2)cc1 do in these assays?
JMJD2A Tudor inh: -29%; G9a inh: 4%[59 µM]; BAZ2B inh: -12%; HP1b chromo inh: -7%

What do the screens show for `COc1ccccc1NC(=O)CN1C(=O)CC(c2ccc(C)c(C)c2)=Nc2ccccc21`?
JMJD2A Tudor inh: inconclusive; G9a inh: -30%[59 µM]; BAZ2B inh: -31%; HP1b chromo inh: 17%
